In all, about 53,000 sequences went through this assay and about 3,700 (7%) were called active. The full list was thinned out, with actives kept by preference. A number with no mark means an inactive call.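 Rule for the calls: active = gene knockdowns whose robust z-score for IL-1 alpha signal is at least 2 or at most -2, so actives lie on both sides; inactive = the rest.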
Test: Components of the Cytosolic LPS Sensing Pathway: Gene Identification via Genome-wide siRNA Screen;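 note: robust z of the log signal after scaling to non-targeting control siRNA wells of the plate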
Settings: RAW264.7 macrophages, IL-1a HTRF, actives lie on both sides, screened at 100 nM (by protocol), cells primed 5 h with Pam3CSK4 first
How it was run: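 Cells (RAW264.7, 1×10^4 per well) were transfected with siRNA at 100 nM and cultured 48h at 37 degrees C. Pam3CSK4 was added for 5 hours; LipidA transfection followed for 24 hour. IL-1a was then measured by HTRF.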
Sequence GGCAACUUAGGAGUUAGACTT against Pgam5 has a z-score of 0.533.
CGCAGACAAGAAAUGAAGGTT against Hnf4aos gave a z-score of -1.98.
For GCUGGAAGAUAGUGCUUUUTT against Itpr1, the z-score was 5.23 (active).
With GCUCUGACCAUCCUUAGCUTT against Olfr938 the z-score was -2.62 (active).
Work on GCAGUUUUAACUGGCCAUATT against Nr2f2 yielded a z-score of 1.7.
Work on GGCUUUGGUCAAGGAGAAGTT against Pias4 yielded a z-score of -1.32.
With CGAUGGUCGAAGGAUUGUCTT against Tnfsf4 the z-score was -0.837.
CGUGGCUAGGUUAUUUAAATT against Htr1d gave a z-score of 1.01.
For GCAUGGAGAUUCUGUGCGGTT against Trim45, the z-score was -1.13.
Sequence GCUCGAUAUUUUGAAGUCCTT against Cntd1 has a z-score of 0.693.
CAUGAACGUGGGUAAAACGTT against Rab20 gave a z-score of -0.878.
In the case of GGAAACGAUGACAUUUCAATT against Pnrc2, the z-score is reported as 0.0147.
For GCACAACCAAUUACGUGGCTT against Gpnmb, the z-score was -0.149.
Work on CCCUUGGUUAUGGAGAAAGTT against Mcoln2 yielded a z-score of -0.0392.
In the case of GGAGCUCCUGAACAGGAUCTT against Gpr26, the z-score is reported as 2.13 (active).
In the case of GGCUCAGGCAUUGUAACCATT against Dnm3, the z-score is reported as -0.177.
GGACCAUUCUGAAGAGCAGTT against Il5ra showed a z-score of 0.867.
For GGAGACACCAGACCAACAATT against Gm5458, the z-score was 0.242.
GUGAAGGCCCAUGGCAAGATT against Hbb-b1 showed a z-score of -0.235.
For CGUGAUCGUGCGUUCCAACTT against Chrnb4, the z-score was 3.11 (active).
GGUAAAAUGAUCCUUAGAATT against Pcdh15 showed a z-score of 0.145.
For GGCAACAUGCGGACAACAUTT against Trim14, the z-score was -0.42.
For GCAUUUGAAUCGACUACAGTT against Vti1b, the z-score was 0.691.
In the case of GCAAUGGUGGUUCUAAUAUTT against Cmya5, the z-score is reported as -0.00244.
With GGCAUGAAACCUCCAAAGCTT against 1520401A03Rik the z-score was 0.643.
Sequence GGUACAAGACUGUCAUGUGTT against Mrpl3 has a z-score of 0.356.
Work on CCAUCUACAAGUGUCCUUATT against Zfp276 yielded a z-score of -0.632.
For GCCGUCAGACAAGGAGGAATT against Magi1, the z-score was 2.43 (active).
GUACUUUCUUGAACCAGAGTT against Cacng7 gave a z-score of -0.486.
Sequence GGCUAUCACACAGCAUAGATT against Rdh7 has a z-score of 1.57.
GCUUUCGGUGGAUUCCUUATT against Rars2 gave a z-score of -0.714.
Work on GGAGGUGACCUGUAAUCCCTT against Msmb yielded a z-score of 0.0151.
Work on GGAUUUUGUUGACAAUGAUTT against Ncaph yielded a z-score of -0.0936.
Sequence GGAGAAGAUUUUCUGUAUCTT against Atp13a5 has a z-score of 0.545.
GGAUUUGUUUUCACCAAGATT against Dmd gave a z-score of 0.3.
GGAACAAGUGGCUGAAGAUTT against Cyp11b2 gave a z-score of 0.566.
With GGUGUCUCUCCAGGAUAACTT against Ctrl the z-score was -0.511.
In the case of CGGCACUGUCAUAAGUGUGTT against Utp4, the z-score is reported as 2.39 (active).
GGAGGAGUUCCAGAUCCACTT against Pald1 showed a z-score of -0.356.
GGUGUUUGUUUCUAACUUCTT against Glcci1 showed a z-score of -0.434.
For CCAAGCAUAUGUGGUUGUUTT against Gpbp1l1, the z-score was -2.01 (active).
GGUGUACCCAGUACUGCCATT against Cdk2 gave a z-score of 0.57.
With GGAUGUAUGAUGCAGUUAUTT against Olfr1211 the z-score was 1.89.
For GGCUAUUUUGCUGUACCUCTT against Gbgt1, the z-score was 0.589.
In the case of GCCGAUACUUGAGCCAGUUTT against Srd5a1, the z-score is reported as 0.477.
For GGAAAAAUUCGAGGGACUGTT against Rcan2, the z-score was 1.12.
With GGCUGGUUUACAACAGAACTT against Pla2g15 the z-score was -0.647.
For CCUGUGAAAUACCAGCGUGTT against Rsl24d1, the z-score was 2.05 (active).
For CCCACGGAGGCAAUAAAUATT against Crygn, the z-score was -0.155.
CGACCUGCUCUCAUAGCUUTT against Sycn showed a z-score of -0.702.
For GGACCAAGGGUUCAUAGCATT against Wdr35, the z-score was -0.137.
Sequence GCGAGUGUAUGCUUGAGAATT against Hspa12b has a z-score of 1.01.
GGAAGAUGAAGAUGAGAAUTT against Igbp1b showed a z-score of -1.24.
Sequence GCAAUGUGUGGUAAGUAAATT against Zfp738 has a z-score of -0.757.
GCUGAAAGAAUUCGUGGACTT against Phf2 showed a z-score of 1.69.
With CGCAGAACGUGAACACCAATT against Smad3 the z-score was -2.47 (active).
In the case of CCAGUAUCUAAUUGGAAUATT against Paqr8, the z-score is reported as 2.07 (active).
With GGAAAGUCUACAUGUAUUATT against Enpp6 the z-score was -0.886.
With GGUUCCAAGUCAAAGAGUUTT against Foxl1 the z-score was -0.47.
With CCUUCACAUAAGUUUCUGUTT against Nuak2 the z-score was 0.575.
GGUGAUUGUUAGAGUUAAATT against Syt4 gave a z-score of 0.934.
In the case of CCCAACAAGAGUAUCUAUGTT against Foxh1, the z-score is reported as -0.125.
AGAACGGAACCAUAGGGAATT against Cmc2 gave a z-score of -0.897.
For GGUGCUAAAGGACAUAGGUTT against Tmem177, the z-score was 3.27 (active).
For GGAAUCAAACUGGAUUGAUTT against Pi4k2b, the z-score was 2.01 (active).
Sequence GCGAAAGCAGGAUACUCCUTT against Mtmr11 has a z-score of 1.01.
For GGGAAUAAUCUACAAGCCATT against Ccdc121, the z-score was 1.92.
In the case of “GGUGUCUUAUGAGCAAUAUTT against Pdcd6”, the z-score is reported as -1.12.
Work on CGGGAAGCAUCACUAUUUCTT against Nabp1 yielded a z-score of -0.822.
